# Activity calls are given as the source filed them.
# Assays:
# [1] = binders of probe aFSTL3 on microarray, primary screen, stem cell growth factor project, biochemical, small-molecule microarray, fluorescence 635/667 (AID 1064); conditions: higher = more signal;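 also: measures binding of the biotinylated anti-FSTL3 antibody to printed compounds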
# [2] = binders from COS7 lysate, DM2A8 probe, primary screen, torsin A project, cell lysate, small-molecule microarray, fluorescence 635/667 (AID 1065); conditions: higher = more signal, COS7 lysate expressing mutant human TOR1A
# [3] = binders of probe aFGF2 on microarray, primary screen, stem cell growth factor project, biochemical, small-molecule microarray, fluorescence 635/667 (AID 1067); conditions: higher = more signal;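 also: measures binding of biotinylated aFGF2 protein to printed compounds on slides; z-score merges feature fluorescence and signal-to-noise across triplicate slides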
# [4] = binders of probe aFGF10 on microarray, primary screen, stem cell growth factor project, biochemical, small-molecule microarray, fluorescence 635/667 (AID 1071); conditions: higher = more signal;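 also: score merges 667 nm spot intensity and signal to noise from triplicate slides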
# [5] = biological target: Neurogenic locus notch homolog protein 2 (Homo sapiens) (UniProt Q04721); assay: Notch2 binders on small-molecule microarrays, primary screen, biochemical, small-molecule microarray, 635 nm fluorescence, stem cell growth factors (AID 1073); conditions: Notch2 binding, higher = more signal
# [6] = biological target: Pro-neuregulin-1, membrane-bound isoform (Homo sapiens) (UniProt Q02297); assay: NRG1 binders on small-molecule microarrays, primary screen, psychiatric disease protein project, biochemical, small-molecule microarray, fluorescence 635/667 (AID 1075); conditions: NRG1 binding, 635 nm fluorescence, higher = more signal;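 also: score combines 667 nm spot fluorescence with signal to noise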
# [7] = system: Neuregulin-1 EGF-like domain; assay: binders of neuregulin-1 EGF-like domain, primary screen, biochemical, small-molecule microarray, 635 nm fluorescence (AID 1081); conditions: small-molecule microarray binding, higher = more signal;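 also: binding of the protein to compounds printed on small-molecule microarray slides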
# [8] = FRG1 promoter luciferase signal modulators, primary screen, FRG1 inhibition for FSHD, cell-based, C2C12 myotubes, firefly/Renilla luciferase, luminescence (AID 1084); conditions: higher = more signal, called active from +8 up or from −8 down
# [9] = binders of probe aFST on microarray, primary screen, stem cell growth factor project, biochemical, small-molecule microarray, fluorescence 635/667 (AID 1086); conditions: higher = more signal;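 also: score merges 667 nm fluorescence with signal-to-noise of each printed compound spot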
# [10] = binders of probe aHhip on microarray, primary screen, stem cell growth factor project, biochemical, small-molecule microarray, fluorescence 635/667 (AID 1087); conditions: higher = more signal;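 also: score merges spot fluorescence at 667nm with spot signal to noise ratio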
# [11] = system: PRMT1 (protein arginine N-methyltransferase 1); assay: PRMT1 binders on small-molecule microarrays, primary screen, biochemical, small-molecule microarray, 635 nm fluorescence (AID 1088); conditions: small-molecule microarray binding, higher = more signal;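 also: binding of Prmt1 protein to compounds spotted on small-molecule microarray slides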
# [12] = yeast growth modulation, basal conditions, primary screen, YJM789 clinical isolate, OD600, 24 h (AID 1089);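 also: growth of clinical yeast isolate S. cerevisiae YJM 789 seeded 1000 cells per well; test concentration not given here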; conditions: S. cerevisiae YJM789 growth, higher = more signal, called active from +8 up or from −8 down
# [13] = fission yeast growth modulation, primary screen, strain 972, OD600, 24 h, no modulator (AID 1090);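 also: basal condition with compound alone and no growth modifier present; test concentration not given here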; conditions: S. pombe 972 growth, higher = more signal, called active from +8 up or from −8 down
# [14] = S. cerevisiae growth modulation with rapamycin, primary screen, strain BY4716, OD600, 96 h (AID 1091); conditions: higher = more signal, called active from +8 up or from −8 down; also: test concentration not given here
# [15] = biological target: Torsin-1A-interacting protein 2 (Homo sapiens) (UniProt Q8NFQ8); assay: LULL1 binders on small-molecule microarray, primary screen, cell lysate, human LULL1 lysate, 635/667 nm fluorescence (AID 1092); conditions: hLULL1 lysate binding, 635 nm fluorescence, higher = more signal;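 also: probe is lysate of COS7 cells overexpressing human LULL1; score merges per-feature 667 nm fluorescence with signal-to-noise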
# [16] = E. coli growth modulation, two-sided OD650, primary screen, E. coli filamentation project, strain DRC41, 24 h (AID 1093); conditions: OD650, 24 h, higher = more signal, called active from +8 up or from −8 down;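 also: MC1000 strain lacking acrAB efflux and sulA so SOS filamentation is blocked; test concentration not given here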
# [17] = small-molecule microarray binders of probe aLefty2, primary screen, biochemical, biotinylated probe, 635/667 nm fluorescence (AID 1094); conditions: higher = more signal;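 also: score merges spot fluorescence near 667 nm with spot signal-to-noise ratio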
# [18] = system: Noggin (protein binding on small-molecule microarray); assay: Noggin binders on small-molecule microarray, primary screen, biochemical, 635/667 nm fluorescence (AID 1095); conditions: 635 nm fluorescence, higher = more signal;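 also: score merges 667 nm feature fluorescence with signal to noise over triplicate slides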
# [19] = biological target: Neurogenic locus notch homolog protein 3 (Homo sapiens) (UniProt Q9UM47); assay: NOTCH3 binders on small-molecule microarray, primary screen, biochemical, 635/667 nm fluorescence (AID 1096); conditions: NOTCH3 binding, 635 nm fluorescence, higher = more signal
# [20] = small-molecule microarray binders of probe aEGFR, primary screen, biochemical, biotinylated probe, 635/667 nm fluorescence (AID 1097); conditions: higher = more signal;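 also: probe is a biotinylated anti-EGFR antibody binding compounds printed on slides; score combines fluorescence near 667 nm and signal to noise of each spot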
# Sequence of Pro-neuregulin-1, membrane-bound isoform (Homo sapiens) (Q02297 whole entry, looked up, the tested form may be a part, canonical isoform): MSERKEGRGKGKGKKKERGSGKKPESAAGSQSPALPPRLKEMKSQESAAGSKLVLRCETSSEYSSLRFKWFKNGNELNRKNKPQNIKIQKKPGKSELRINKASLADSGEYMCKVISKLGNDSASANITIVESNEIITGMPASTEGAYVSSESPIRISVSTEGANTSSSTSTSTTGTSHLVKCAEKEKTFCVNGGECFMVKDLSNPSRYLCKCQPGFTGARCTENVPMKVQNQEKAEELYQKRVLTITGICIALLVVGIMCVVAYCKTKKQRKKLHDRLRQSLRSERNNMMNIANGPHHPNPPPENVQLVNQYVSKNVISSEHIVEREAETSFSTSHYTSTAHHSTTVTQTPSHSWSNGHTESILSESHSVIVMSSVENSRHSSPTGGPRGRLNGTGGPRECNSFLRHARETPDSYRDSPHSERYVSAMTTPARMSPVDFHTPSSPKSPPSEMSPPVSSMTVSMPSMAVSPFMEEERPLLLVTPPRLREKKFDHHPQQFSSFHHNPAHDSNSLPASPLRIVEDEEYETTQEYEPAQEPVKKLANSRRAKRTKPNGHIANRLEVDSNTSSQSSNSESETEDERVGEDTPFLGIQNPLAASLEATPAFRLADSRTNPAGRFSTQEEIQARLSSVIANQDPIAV
# Sequence of Neurogenic locus notch homolog protein 3 (Homo sapiens) (Q9UM47 whole entry, looked up): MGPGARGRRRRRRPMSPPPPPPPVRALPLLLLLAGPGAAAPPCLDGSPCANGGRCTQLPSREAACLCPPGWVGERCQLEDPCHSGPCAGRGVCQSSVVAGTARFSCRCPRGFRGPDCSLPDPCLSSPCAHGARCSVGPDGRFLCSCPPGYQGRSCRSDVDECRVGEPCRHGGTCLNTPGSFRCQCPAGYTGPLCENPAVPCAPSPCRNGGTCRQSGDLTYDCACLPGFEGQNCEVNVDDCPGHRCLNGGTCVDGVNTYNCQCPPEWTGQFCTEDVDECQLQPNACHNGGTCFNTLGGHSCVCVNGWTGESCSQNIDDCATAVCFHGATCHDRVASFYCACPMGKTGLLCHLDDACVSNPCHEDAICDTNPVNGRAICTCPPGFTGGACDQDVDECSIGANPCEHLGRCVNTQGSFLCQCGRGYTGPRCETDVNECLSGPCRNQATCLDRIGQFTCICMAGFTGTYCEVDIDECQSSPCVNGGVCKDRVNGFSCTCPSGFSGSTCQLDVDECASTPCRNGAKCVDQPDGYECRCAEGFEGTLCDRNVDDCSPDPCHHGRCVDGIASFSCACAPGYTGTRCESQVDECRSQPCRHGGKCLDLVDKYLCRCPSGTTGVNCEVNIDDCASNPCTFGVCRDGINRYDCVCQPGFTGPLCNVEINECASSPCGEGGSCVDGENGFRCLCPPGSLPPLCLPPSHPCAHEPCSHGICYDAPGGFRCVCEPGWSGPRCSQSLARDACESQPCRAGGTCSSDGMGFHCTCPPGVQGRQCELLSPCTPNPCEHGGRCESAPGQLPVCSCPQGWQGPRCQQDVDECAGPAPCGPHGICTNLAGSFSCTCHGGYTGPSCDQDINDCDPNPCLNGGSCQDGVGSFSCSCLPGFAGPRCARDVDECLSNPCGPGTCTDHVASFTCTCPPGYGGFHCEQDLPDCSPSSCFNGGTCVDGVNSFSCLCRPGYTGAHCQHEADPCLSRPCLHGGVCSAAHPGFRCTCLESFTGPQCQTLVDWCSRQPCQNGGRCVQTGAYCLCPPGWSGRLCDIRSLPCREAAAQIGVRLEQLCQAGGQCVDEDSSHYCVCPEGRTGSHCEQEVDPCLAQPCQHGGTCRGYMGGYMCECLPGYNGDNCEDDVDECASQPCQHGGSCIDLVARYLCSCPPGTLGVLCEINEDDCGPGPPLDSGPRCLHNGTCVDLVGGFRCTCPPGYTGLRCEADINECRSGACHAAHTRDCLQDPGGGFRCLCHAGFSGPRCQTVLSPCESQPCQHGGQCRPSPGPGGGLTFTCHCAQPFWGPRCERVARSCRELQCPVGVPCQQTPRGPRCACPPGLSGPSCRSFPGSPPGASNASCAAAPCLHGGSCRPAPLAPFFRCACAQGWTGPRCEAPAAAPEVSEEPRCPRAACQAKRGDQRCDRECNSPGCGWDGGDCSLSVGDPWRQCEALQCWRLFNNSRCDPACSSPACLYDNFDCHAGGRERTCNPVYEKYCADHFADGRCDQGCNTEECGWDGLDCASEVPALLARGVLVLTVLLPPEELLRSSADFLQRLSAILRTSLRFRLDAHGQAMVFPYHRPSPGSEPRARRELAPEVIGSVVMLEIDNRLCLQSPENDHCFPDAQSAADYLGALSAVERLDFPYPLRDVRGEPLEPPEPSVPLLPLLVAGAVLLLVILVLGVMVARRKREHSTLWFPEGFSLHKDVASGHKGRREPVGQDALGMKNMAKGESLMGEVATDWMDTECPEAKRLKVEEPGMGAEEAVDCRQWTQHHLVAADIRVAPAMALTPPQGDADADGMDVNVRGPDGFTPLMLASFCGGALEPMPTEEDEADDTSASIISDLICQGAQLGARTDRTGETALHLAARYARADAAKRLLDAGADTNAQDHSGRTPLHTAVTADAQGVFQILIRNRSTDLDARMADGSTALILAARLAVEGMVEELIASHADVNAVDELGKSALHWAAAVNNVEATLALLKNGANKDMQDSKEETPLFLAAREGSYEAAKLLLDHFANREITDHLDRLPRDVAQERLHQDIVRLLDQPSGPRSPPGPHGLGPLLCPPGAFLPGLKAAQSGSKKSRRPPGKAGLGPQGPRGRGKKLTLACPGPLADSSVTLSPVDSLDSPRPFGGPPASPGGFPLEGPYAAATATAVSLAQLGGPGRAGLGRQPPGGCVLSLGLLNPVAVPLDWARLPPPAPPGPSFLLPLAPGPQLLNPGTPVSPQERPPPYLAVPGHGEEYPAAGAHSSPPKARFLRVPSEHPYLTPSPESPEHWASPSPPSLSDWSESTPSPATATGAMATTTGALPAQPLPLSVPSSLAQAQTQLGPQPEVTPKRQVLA
# Sequence of Torsin-1A-interacting protein 2 (Homo sapiens) (Q8NFQ8 whole entry, looked up): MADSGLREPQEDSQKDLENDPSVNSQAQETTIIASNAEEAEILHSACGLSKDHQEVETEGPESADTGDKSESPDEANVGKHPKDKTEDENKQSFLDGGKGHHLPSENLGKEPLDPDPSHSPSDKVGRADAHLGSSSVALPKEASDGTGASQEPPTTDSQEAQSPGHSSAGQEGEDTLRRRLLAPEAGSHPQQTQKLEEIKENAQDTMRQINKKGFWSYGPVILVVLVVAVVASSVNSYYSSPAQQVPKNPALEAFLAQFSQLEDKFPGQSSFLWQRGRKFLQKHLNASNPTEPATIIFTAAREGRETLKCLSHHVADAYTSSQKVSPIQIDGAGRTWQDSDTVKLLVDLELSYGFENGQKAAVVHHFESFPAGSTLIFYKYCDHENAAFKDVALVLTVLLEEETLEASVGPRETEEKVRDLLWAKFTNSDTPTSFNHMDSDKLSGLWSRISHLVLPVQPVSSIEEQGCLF
SMILES,composite z-score [1],composite z-score [2],composite z-score [3],composite z-score [4],composite z-score [5],composite z-score [6],composite z-score [7],z-score [8],composite z-score [9],composite z-score [10],composite z-score [11],z-score [12],z-score [13],z-score [14],composite z-score [15],z-score [16],composite z-score [17],composite z-score [18],composite z-score [19],composite z-score [20]
COc1ccc(C(=O)Nc2cccc(CN3C(=O)[C@@]4(O[C@@H](CCn5cc(CCO)nn5)[C@H]([Si](C)(C)c5ccc(OC)cc5)[C@H]4C)c4ccccc43)c2)cc1,-0.115,0.485,-0.0381,0.205,1.12,1.08,1.11,-3.09 (inactive),0.407,-0.0994,1.55,1.65 (inactive),-14 (active),0.984 (inactive),2.06,-1.02 (inactive),0.0361,1.2,1.11,0.0511
COC(=O)c1ccc(C(O)C2C=CC3C(=O)N(C)C(=O)C3N2NC(=O)OC(C)(C)C)o1 (stereo not given),-0.0154,0.252,0.0942,1.03,1.48,1.34,1.29,0.896 (inactive),0.76,-0.0024,1.36,-0.0904 (inactive),0.771 (inactive),0.122 (inactive),3.01,-1.09 (inactive),0.177,0.356,0.526,0.0419
CN1C=C(C(=O)OCCS(C)(=O)=O)C(C(=O)OCCS(C)(=O)=O)=CC(CCCO)=CC1C1CC1 (stereo not given),-0.135,0.0461,-0.128,0.427,0.213,1.04,1.25,-0.483 (inactive),-0.0228,-0.0618,0.0371,-0.298 (inactive),-0.0029 (inactive),-0.692 (inactive),0.826,0.731 (inactive),-0.145,0.332,0.574,-0.068
CC(C)(C)OC(=O)CC[C@]1(C(=O)N2CCCCC2)N=C(c2ccc(OCCCO)cc2)O[C@H]1c1ccccc1N=[N+]=[N-],1.14,0.933,-0.0328,0.877,1.32,1.42,1.3,-0.275 (inactive),1.24,0.0818,1.54,0.589 (inactive),0.402 (inactive),0.73 (inactive),3.05,1.62 (inactive),0.292,1.21,1.01,0.872
CN(C)C(=O)[C@]1(CCC(=O)OC(C)(C)C)N=C(c2ccc(OCCCO)cc2)O[C@@H]1c1ccccc1N=[N+]=[N-],0.542,1.78,0.147,1.2,1.36,2.01,1.45,3.22 (inactive),1.43,-0.0867,1.54,1.1 (inactive),0.626 (inactive),0.0958 (inactive),3.78,0.515 (inactive),0.17,0.245,0.684,0.11
N#Cc1ccc(NN2C(C(O)c3ccc([N+](=O)[O-])cc3)C=CC3C(=O)N(c4ccccc4)C(=O)C32)cc1 (stereo not given),0.298,-0.0479,0.11,0.921,1.59,1.66,1.35,0.536 (inactive),0.899,-0.287,0.698,-0.0094 (inactive),1.2 (inactive),1.39 (inactive),3.29,-1.75 (inactive),0.0478,-0.299,1.06,0.0478
CN1CCC(CCCO)=CC1c1ccc(CN2CCCC2)cc1 (stereo not given),1.16,2.31,0.0626,0.789,1.12,1.7,1.27,0.745 (inactive),0.612,-0.0237,1.54,-1.05 (inactive),-2.41 (inactive),-0.763 (inactive),2.18,-0.145 (inactive),0.36,1.72,1.07,0.337
O=C(CS)NCCCCCCNC(=O)[C@@H]1C[C@@H]2C(=O)N3CCC[C@H]3C(=O)N2[C@@H]1c1ccc(O)cc1,0.525,0.0083,-0.111,0.589,-0.473,0.494,1.38,0.999 (inactive),-0.28,-0.254,1.14,0.883 (inactive),0.626 (inactive),1.07 (inactive),2.54,0.0508 (inactive),-0.0903,-0.221,0.165,-0.118
N#Cc1ccc(NN2C(C(O)c3cccs3)C=CC3C(=O)N(c4ccccc4)C(=O)C32)cc1 (stereo not given),0.106,0.145,0.0887,0.546,1.47,1.93,1.06,-0.911 (inactive),0.632,-0.236,0.843,-1.34 (inactive),1.73 (inactive),2.72 (inactive),3.35,-0.445 (inactive),-0.0768,-0.187,0.708,-0.0357
COCCOC(=O)N1C(=O)[C@@]2(c3cc(C#CCNC(N)=O)ccc31)[C@H](c1ccc(O)cc1)N1[C@H](c3ccccc3)[C@H](c3ccccc3)OC(=O)[C@H]1[C@@H]2C(=O)Nc1nc2ccccc2s1,0.764,0.172,-0.0736,0.826,1.27,0.787,0.297,-0.0332 (inactive),0.522,-0.0994,0.902,-2.82 (inactive),-1.55 (inactive),-1.12 (inactive),1.01,3.57 (inactive),0.218,1.23,1.04,0.13

# Reference: PubChem BioAssay
